# Counter-ions that a name gives are not always drawn. ± gives the standard deviation of the averaged measurements.
# How the values were obtained:
# Experiment in all cases: cell viability (% of vehicle); higher = less cytotoxic
# Conditions in all cases: 10 µM; 72 h
# HCI01 = tested on: HCI01 (cells of a triple-negative basal-like breast cancer xenograft)
# HCI03 = tested on: HCI03 (cells of an ER-positive luminal breast cancer xenograft)
# HCI09 = tested on: HCI09 (cells of a triple-negative luminal androgen receptor type breast cancer xenograft)
# HCI11 = tested on: HCI11 (cells of an ER-positive luminal breast cancer xenograft)
# HCI13 = tested on: HCI13 (cells of an ER-positive luminal breast cancer xenograft)
# HCI16 = tested on: HCI16 (cells of a triple-negative basal-like breast cancer xenograft)
# UCD52 = tested on: UCD52 (cells of a triple-negative basal-like breast cancer xenograft)
# WHIM2 = tested on: WHIM2 (cells of a triple-negative basal-like breast cancer xenograft)
# WHIM30 = tested on: WHIM30 (cells of a triple-negative basal-like breast cancer xenograft)
# 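Further: PDX cells carrying CMV promoter-driven luciferase, viability read as total photon flux per second by IVIS imaging following D-luciferin, vehicle control 0.1% DMSO.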
SMILES,cell viability (HCI01),cell viability (HCI03),cell viability (HCI09),cell viability (HCI11),cell viability (HCI13),cell viability (HCI16),cell viability (UCD52),cell viability (WHIM2),cell viability (WHIM30)
CN(C)C(=O)COC(=O)Cc1ccc(OC(=O)c2ccc(N=C(N)N)cc2)cc1.CS(=O)(=O)O [Camostat Mesilate],105 ± 24,133,85.2 ± 6.6,70.7,109 ± 5.7,112,99.8 ± 6.7,108 ± 5.9,110 ± 5.2
CC(S)C(=O)NCC(=O)O (stereo not given) [Tiopronin (Thiola)],104 ± 4.1,109,54.6 ± 48,107,105 ± 18,99.3,93.7 ± 3.6,103 ± 14,115 ± 4.5
CC(=O)Nc1ncc([N+](=O)[O-])s1 [Nithiamide],112 ± 16,159,106 ± 6.2,105,67.5 ± 5.2,133,109 ± 6.1,117 ± 13,91.3 ± 2
COCC1=C(C(=O)OC(C)OC(=O)OC(C)C)N2C(=O)[C@@H](NC(=O)/C(=N\OC)c3csc(N)n3)[C@H]2SC1 (stereo not given in full) [Cefpodoxime Proxetil],106 ± 3.7,176,102 ± 11,103,109 ± 18,133,99.2 ± 12,106 ± 3.2,105 ± 12
CN=C(NC#N)NCCSCc1nc[nH]c1C [Cimetidine],136 ± 22,124,93.85 ± 0.84,101,102 ± 16,115,88.1 ± 5.3,87.8 ± 19,120 ± 4.4
"Cc1c(C(=O)Nc2ccc(N3CC(C)OC(C)C3)nc2)cccc1-c1ccc(OC(F)(F)F)cc1 (stereo not given) [LDE225 (NVP-LDE225,Erismodegib)]",98.3 ± 17,119,66.8 ± 2.4,80.7,69.7 ± 4.5,94.8,80.8 ± 1.8,97.5 ± 14,86.1 ± 7.6
CCc1cccc2c3c([nH]c12)C(CC)(CC(=O)O)OCC3 (stereo not given) [Etodolac],117 ± 23,104,98.8 ± 27,97.2,97.3 ± 8,96.8,79.2 ± 9.2,92.6 ± 19,86 ± 8.4
OCCOc1ccc(C(=C(CCCl)c2ccccc2)c2ccccc2)cc1 [Ospemifene],117 ± 33,139,99.6 ± 30,106,91 ± 2.3,146,86.3 ± 1.5,78.5 ± 5.9,148 ± 10
CC(=O)Oc1cccc2c1C(=O)c1c(OC(C)=O)cc(C(=O)O)cc1C2=O [Diacerein],57 ± 39,93.9,79.1 ± 34,77.8,109 ± 11,146,98.6 ± 6.8,123 ± 39,60.3 ± 16
CCCNC(C)C(=O)Nc1ccccc1C.Cl (stereo not given) [Prilocaine hydrochloride],147 ± 18,117,112.29 ± 0.067,113,83.1 ± 5.5,122,102 ± 16,102 ± 6.2,135 ± 5
O=C([O-])P(=O)([O-])[O-].[Na+].[Na+].[Na+] [Foscarnet Sodium],104 ± 20,96.7,98.1 ± 3.7,89.6,95.1 ± 6.7,133,86.4 ± 3,103 ± 11,126 ± 2.2
"Cc1cc(Nc2cc(N3CCN(C)CC3)nc(Sc3ccc(NC(=O)C4CC4)cc3)n2)n[nH]1 [VX-680 (MK-0457,Tozasertib)]",122 ± 11,84.3,70 ± 21,133,81.5 ± 1.7,111,66.5 ± 10,67.6 ± 2.1,142 ± 14
CC(C)(C)c1nc(-c2cccc(NS(=O)(=O)c3c(F)cccc3F)c2F)c(-c2ccnc(N)n2)s1,118 ± 12,125,98.9 ± 1.2,119,187 ± 54,73.6,122 ± 12,116 ± 4.4,91.4 ± 15
C[N+](C)(C)CC(=O)[O-] [Betaine],107 ± 33,140,103 ± 12,90.7,140 ± 1.5,116,106 ± 5.9,99.7 ± 16,90 ± 12
O=c1cc[nH]c(=S)[nH]1 [2-Thiouracil],107 ± 6.1,139,94.4 ± 19,103,82.4 ± 8.2,112,91.8 ± 2.9,117 ± 34,178 ± 5.9
C=CC[N+]1(C2CC3C4CCC5CC(O)C(N6CCOCC6)CC5(C)C4CCC3(C)C2OC(C)=O)CCCC1.[Br-] (stereo not given) [Rocuronium Bromide],100 ± 8.3,133,103 ± 3.9,102,115 ± 7.2,80.4,118 ± 8,99.8 ± 22,119 ± 7.7
OC(CCCN1CCCCC1)(c1ccccc1)c1ccccc1 [Diphenidol HCl],117 ± 19,139,107 ± 12,82.5,88.1 ± 2.6,118,101 ± 25,108 ± 9.6,113 ± 11
COc1cc2nc(N(C)CCCNC(=O)C3CCCO3)nc(N)c2cc1OC.Cl (stereo not given) [Alfuzosin HCl],103 ± 3,97.4,105 ± 8.8,113,101 ± 24,113,91.6 ± 8.4,85.5 ± 3,133 ± 8.8
O=C(O)c1cc(=O)[nH]c(=O)[nH]1 [Orotic acid],90.2 ± 12,100,88.5 ± 22,93.2,85.7 ± 3.8,120,93.6 ± 9.7,102.1 ± 0.24,76.6 ± 5.3
O=C(O)CCNC(=O)c1ccccc1 [Betamipron],121 ± 22,105,87.5 ± 28,98.2,69.8 ± 10,98.9,99.9 ± 9.4,101 ± 11,108 ± 4.5

SMILES,cell viability (HCI01),cell viability (HCI03),cell viability (HCI09),cell viability (HCI11),cell viability (HCI13),cell viability (HCI16),cell viability (UCD52),cell viability (WHIM2),cell viability (WHIM30)
CCOC(=O)CC(=O)N1CCSC1COc1ccccc1OC (stereo not given) [Moguisteine],68.2 ± 37,114,102 ± 8.2,89.5,115 ± 9,127,83.2 ± 4.3,88.7 ± 22,131 ± 4.4
CC(O)C1C(=O)N2C(C(=O)O)=C(SC3CNC(C(=O)N(C)C)C3)C(C)C12 (stereo not given) [Meropenem],103 ± 7,106,87.1 ± 6.1,95.1,98.6 ± 2.3,103,73.2 ± 6.8,83.4 ± 4.6,112 ± 5.1
CN1CCN2c3ncccc3Cc3ccccc3C2C1 (stereo not given) [Mirtazapine],66.7 ± 36,149,91.4 ± 1.8,103,118 ± 26,114,86.1 ± 2.4,87.6 ± 30,138 ± 17
NS(=O)(=O)Cc1noc2ccccc12 [Zonisamide],96.13 ± 0.4,136,90 ± 5,108,117 ± 18,99.1,130 ± 16,92.9 ± 7.1,129 ± 3.9
O=C1NC([O-])=NC1(c1ccccc1)c1ccccc1.[Na+] [Phenytoin sodium],97.2 ± 10,142,96.6 ± 14,101,104 ± 9.4,114,91.6 ± 8.2,105 ± 7.8,118 ± 8.7
CNNCc1ccc(C(=O)NC(C)C)cc1.Cl [Procarbazine HCl],93.5 ± 4.4,90.5,96.1 ± 13,99.7,104 ± 21,87.6,79.7 ± 13,98 ± 16,83.91 ± 0.74
CNC(C)C1CCC(N)C(OC2C(N)CC(N)C(OC3OCC(C)(O)C(NC)C3O)C2O)O1.O=S(=O)(O)O (stereo not given) [Gentamycin Sulfate],119 ± 8.9,90.7,100 ± 26,101,94.4 ± 9.3,97,94.8 ± 20,72.4 ± 2,116 ± 21
CC(O)C1C(=O)N2C(C(=O)OCOC(=O)C(C)(C)C)=C(SC3CN(C4=NCCS4)C3)C(C)C12 (stereo not given) [Tebipenempivoxil],130 ± 21,110,142 ± 85,115,101 ± 34,89.7,97.2 ± 11,112 ± 53,133 ± 17
COCCCN1CCC(NC(=O)c2cc(Cl)c(N)c3c2OCC3)CC1 [Prucalopride],86.2 ± 8.4,134,99.9 ± 20,94.2,120 ± 13,122,89.3 ± 11,91.4 ± 9.2,123 ± 2.2
CCN(CC)C(=S)SSC(=S)N(CC)CC [Disulfiram],140 ± 49,75.8,71.6 ± 4.1,66.5,90 ± 5.2,92.3,82.3 ± 8.8,102 ± 8,115 ± 14
Cl.O=C(O)C=Cc1ccc(Cn2ccnc2)cc1 [Ozagrel HCl],72.6 ± 40,135,100 ± 10,99.5,126 ± 10,122,87.7 ± 1.4,93.3 ± 30,140 ± 2.3
CCC(=O)NCCC1CCc2ccc3c(c21)CCO3 (stereo not given) [Ramelteon],98.9 ± 7,113,94 ± 8.3,93,94 ± 20,81.6,80.6 ± 1.4,80.7 ± 9.9,103 ± 3.4
CN(C)CCOC(c1ccccc1)c1ccccc1.Cl [Diphenhydramine HCl],109 ± 18,123,87 ± 2.5,90.8,74 ± 3.2,118,84.2 ± 6.5,107 ± 32,116 ± 28
NC(=O)NO [Hydroxyurea],62.8 ± 36,111,89.2 ± 7.3,90,113 ± 11,110,78.7 ± 4.1,96.5 ± 31,125 ± 3.9
Cc1ccccc1C(=O)Nc1ccc(C(=O)N2CCCC(O)c3cc(Cl)ccc32)c(C)c1 (stereo not given) [Tolvaptan],97.7 ± 38,138,80.4 ± 7.1,85.9,101 ± 5,159,89 ± 4.9,92.5 ± 19,157 ± 8.1
COc1c(N2CCNC(C)C2)c(F)cc2c(=O)c(C(=O)O)cn(C3CC3)c12 (stereo not given) [Gatifloxacin],99.3 ± 31,81.1,75 ± 10,124,82.6 ± 7.6,92.2,140 ± 6.7,59.6 ± 23,124 ± 24
CCCNCC(O)COc1ccccc1C(=O)CCc1ccccc1.Cl (stereo not given) [Propafenone HCl],90.3 ± 6.7,119,96 ± 14,87.2,95.3 ± 7,101,76.9 ± 7.8,86.9 ± 20,115 ± 6.6
CN(C)CCN(Cc1ccccc1)c1ccccn1.Cl [Tripelennamine HCl],89.8 ± 3.5,62.6,94.4 ± 2.5,80.6,89.3 ± 1.7,99.9,81.03 ± 0.58,111.1 ± 0.86,94.2 ± 7.7
Nc1nc(=O)c2nc(CNc3ccc(C(=O)NC(CCC(=O)O)C(=O)O)cc3)cnc2[nH]1 (stereo not given) [Folic acid],103 ± 21,118,97.5 ± 12,85.3,101 ± 2.8,117,92.4 ± 23,96.1 ± 4.2,101 ± 8.4
Cc1ccccc1N1C(=O)c2cc(S(N)(=O)=O)c(Cl)cc2NC1C (stereo not given) [Metolazone],121 ± 18,129,98.5 ± 8.3,57.9,132 ± 16,198,107 ± 1.9,103 ± 6.2,127 ± 13
